Test results taken from PubChem BioAssay (Tox21).
Results filed as inconclusive are left out. Activity calls are given as the source filed them. Unless noted, calls follow the shape of the dose curve; as a rule, active = well fitted curve in the direction sought with a large enough effect in the repeat runs; inconclusive = weak or mixed curves; inactive = no such curve, though single readings can be large; an effect the other way counts as inactive or inconclusive.

What was measured:
[1] = qHTS assay to identify small molecule antagonists of the glucocorticoid receptor (GR) signaling pathway - cell viability counter screen (AID 720693); also: nearly all actives have a fitted effect of over 55% in size
[2] = qHTS assay for identifying genotoxic compounds that show differential cytotoxicity against isogenic chicken DT40 cell lines with known DNA damage response pathways - wild type cell line (AID 743012); also: nearly all actives have a fitted effect of over 60% in size; also: potency is read from the fitted curve at half-maximal effect
Procedure, shortened: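 First, wild type DT40 cells were plated at 300 per well and equilibrated about 0.5 h at 37 C/5% CO2. Next, compounds in DMSO were added and exposure lasted 40 h. Finally, CellTiter-Glo was added for 30 min at room temperature and luminescence recorded.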

[3] = qHTS assay for identifying genotoxic compounds that show differential cytotoxicity against isogenic chicken DT40 cell lines with known DNA damage response pathways - Rev3 mutant cell line (AID 743014); also: nearly all actives have a fitted effect of over 55% in size; also: potency is read from the fitted curve at half-maximal effect
[4] = qHTS assay for identifying genotoxic compounds that show differential cytotoxicity against isogenic chicken DT40 cell lines with known DNA damage response pathways - Rad54/Ku70 mutant cell line (AID 743015); also: nearly all actives have a fitted effect of over 60% in size; also: potency is read from the fitted curve at half-maximal effect
[5] = qHTS assay to identify small molecule antagonists of the androgen receptor (AR) signaling pathway - cell viability counter screen (AID 743033; also: nearly all actives have a fitted effect of over 45% in size)
[6] = qHTS assay to identify small molecule antagonists of the androgen receptor (AR) signaling pathway using the MDA cell line - cell viability counter screen (AID 743041; also: nearly all actives have a fitted effect of over 45% in size)
Procedure, shortened: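 Cells were plated at 3,000 per well and left 5 h. Compounds in DMSO were then pinned in, followed by R1881. After 16 h at 37C, CellTiter-Fluor fluorescence gave viability.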

[7] = target: Androgen receptor (Homo sapiens) (UniProt P10275); experiment: qHTS assay to identify small molecule agonists of the androgen receptor (AR) signaling pathway using the MDA cell line (AID 743040; also: nearly all actives have a fitted effect of over 20% in size)
Androgen receptor (Homo sapiens), sequence (P10275 whole entry, looked up): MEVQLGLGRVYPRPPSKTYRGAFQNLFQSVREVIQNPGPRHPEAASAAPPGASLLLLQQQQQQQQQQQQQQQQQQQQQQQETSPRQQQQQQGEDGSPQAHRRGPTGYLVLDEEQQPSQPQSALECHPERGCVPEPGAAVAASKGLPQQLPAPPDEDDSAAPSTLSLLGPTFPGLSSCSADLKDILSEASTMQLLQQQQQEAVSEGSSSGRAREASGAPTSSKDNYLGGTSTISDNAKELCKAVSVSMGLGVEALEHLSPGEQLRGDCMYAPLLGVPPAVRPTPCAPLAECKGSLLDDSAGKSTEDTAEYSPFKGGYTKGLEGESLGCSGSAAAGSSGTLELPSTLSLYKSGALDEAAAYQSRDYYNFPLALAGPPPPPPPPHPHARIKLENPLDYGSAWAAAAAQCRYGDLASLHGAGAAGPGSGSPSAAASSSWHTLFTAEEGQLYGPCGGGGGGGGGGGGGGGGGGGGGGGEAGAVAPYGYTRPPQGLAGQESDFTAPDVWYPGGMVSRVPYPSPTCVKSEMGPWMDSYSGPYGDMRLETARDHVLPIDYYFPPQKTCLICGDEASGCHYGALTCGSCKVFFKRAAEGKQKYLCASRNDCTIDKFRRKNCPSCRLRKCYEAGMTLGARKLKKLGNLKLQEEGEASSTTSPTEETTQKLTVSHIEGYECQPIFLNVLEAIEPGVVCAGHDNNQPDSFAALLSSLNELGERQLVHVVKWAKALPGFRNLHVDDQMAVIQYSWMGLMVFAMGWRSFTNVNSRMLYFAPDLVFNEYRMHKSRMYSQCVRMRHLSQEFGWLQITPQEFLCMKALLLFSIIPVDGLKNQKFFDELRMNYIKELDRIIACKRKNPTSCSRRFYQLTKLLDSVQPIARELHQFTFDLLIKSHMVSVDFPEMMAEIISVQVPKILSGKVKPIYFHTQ
Procedure, shortened: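 Cells plated, 5 h at 37C/0% CO2; compound or DMSO pinned; 16 h at 37C; ONE-Glo added; luminescence measured after 30 min at room temperature. Reporter line: MDA-kb2 with MMTV-luciferase responsive to AR and GR.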

[8] = target: Androgen receptor (Homo sapiens) (UniProt P10275); experiment: qHTS assay to identify small molecule antagonists of the androgen receptor (AR) signaling pathway using the MDA cell line (AID 743042; also: nearly all actives have a fitted effect of over 55% in size)
Procedure, shortened: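 Antagonist mode: compounds plus R1881 agonist added to MDA-kb2 AR-luc cells, incubated 16 h at 37C. Luciferase reporter luminescence quantified, with multiplexed CellTiter-Fluor readout for cell viability.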

[9] = target: Androgen receptor (Homo sapiens) (UniProt P10275); experiment: qHTS assay to identify small molecule antagonists of the androgen receptor (AR) signaling pathway (AID 743035; active = well fitted inhibition curve with a large enough effect in the signal ratio in the repeat runs, not every such curve was filed as active; the % refers to the signal ratio)
Procedure, shortened: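 Beta-lactamase FRET read (2 h RT incubation with LiveBLAzer B/G) following 16 h of compound plus R1881 treatment of AR-UAS-bla HEK293 cells, which had been pre-incubated 4 h at 37C.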

[10] = target: Androgen receptor (Homo sapiens) (UniProt P10275); experiment: qHTS assay to identify small molecule agonists of the androgen receptor (AR) signaling pathway (AID 743036; active = well fitted activation curve with a large enough effect in the signal ratio in the repeat runs, with a control signal flat, not every such curve was filed as active; the % refers to the signal ratio)
Procedure, shortened: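 Activation was read as beta-lactamase FRET signal from LiveBLAzer B/G substrate, added for 2 h at room temperature. Before that, GeneBLAzer AR-UAS-bla GripTite (HEK293) cells had 16 h compound exposure at 37C.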
% is scaled to controls: 0 for no effect and ±100 for the full control effect.

CC(=O)c1ccccc1O
inactive: outcome [1] | Potency [2] | Potency [3] | Potency [4] | Potency [5] | Potency [6]

N[C@H]1CN(c2c(F)cc3c(=O)c(C(=O)O)cn(C4C[C@H]4F)c3c2Cl)CC12CC2 (some centres not stated)
inactive: outcome [1] | Potency [2] | Potency [3] | Potency [4] | Potency [5] | Potency [6]

NS(=O)(=O)c1ccccc1Cl
inactive: outcome [1] | Potency [2] | Potency [3] | Potency [4] | Potency [5] | Potency [6]

CCc1nccnc1CC
inactive: outcome [1] | Potency [2] | Potency [3] | Potency [4] | Potency [5] | Potency [6]

CCN(CC)CCOCCOC(=O)C1(c2ccccc2)CCCC1
inactive: outcome [1] | Potency [5] | Potency [6]
active: Potency [2] 5.96 µM | Potency [3] 2.11 µM | Potency [4] 5.96 µM

CC/C=C\CC/C=C/CO
inactive: outcome [1] | Potency [2] | Potency [3] | Potency [4] | Potency [5] | Potency [6]

CCO[Si](CCC1CCC2OC2C1)(OCC)OCC (configuration not stated)
inactive: outcome [1] | Potency [2] | Potency [3] | Potency [4] | Potency [5] | Potency [6]

NC(=O)c1ccc([N+](=O)[O-])cc1
inactive: outcome [1] | Potency [2] | Potency [3] | Potency [4] | Potency [5] | Potency [6]

CCCCCCCCCCCCCCCCC
inactive: outcome [1] | Potency [2] | Potency [3] | Potency [4] | Potency [5] | Potency [6]

CC/C=C\CCOC(C)=O
inactive: outcome [1] | Potency [2] | Potency [3] | Potency [4] | Potency [5] | Potency [6]

CC(C)CNCC(C)C
inactive: outcome [1] | Potency [2] | Potency [3] | Potency [4] | Potency [5] | Potency [6]

CCOC(=O)c1cccc(N)c1
inactive: outcome [1] | Potency [2] | Potency [3] | Potency [4] | Potency [5] | Potency [6]

CCCCCCCCS(=O)(=O)Cl
inactive: outcome [1] | Potency [2] | Potency [3] | Potency [4] | Potency [5] | Potency [6]

CCN1CCC[C@H]1CNC(=O)c1c(O)c(Cl)cc(Cl)c1OC
inactive: outcome [1] | Potency [2] | Potency [3] | Potency [4] | Potency [5] | Potency [6]

Nc1c[n+](N2CCOCC2)no1
inactive: outcome [1] | Potency [2] | Potency [3] | Potency [4] | Potency [5] | Potency [6]

NS(=O)(=O)c1cc(C(=O)O)cc(N2CCCC2)c1Oc1ccccc1
inactive: outcome [1] | Potency [2] | Potency [3] | Potency [4] | Potency [5] | Potency [6]

COC(=O)c1ccc(C)cc1C1=NC(C)(C(C)C)C(=O)N1 (configuration not stated)
inactive: outcome [1] | Potency [2] | Potency [3] | Potency [4] | Potency [5] | Potency [6]

CC(=O)OCC(=O)[C@@]1(O)CC[C@H]2[C@@H]3CCC4=CC(=O)CC[C@]4(C)[C@H]3C(=O)C[C@@]21C
inactive: outcome [1] | Potency [2] | Potency [3] | Potency [4] | Potency [5] | Potency [6]

CC(C)NCC(O)c1ccc(NS(C)(=O)=O)cc1 (configuration not stated)
inactive: outcome [1] | Potency [2] | Potency [3] | Potency [4] | Potency [5] | Potency [6]

C[C@@H]1CCN(C(=O)[C@H](CCCN=C(N)N)NS(=O)(=O)c2cccc3c2NC[C@H](C)C3)[C@@H](C(=O)O)C1
inactive: outcome [1] | Potency [2] | Potency [3] | Potency [4] | Potency [5] | Potency [6]

O=C(O)CN(CCOCCOCCN(CC(=O)O)CC(=O)O)CC(=O)O
inactive: outcome [1] | Potency [2] | Potency [3] | Potency [4] | Potency [5] | Potency [6]

Cc1ccc(Cl)cc1Cl
inactive: outcome [1] | Potency [2] | Potency [3] | Potency [4] | Potency [5] | Potency [6]

OC[C@]1(O)OC[C@@H](O)[C@H](O)[C@@H]1O
inactive: outcome [1] | Potency [2] | Potency [3] | Potency [4] | Potency [5] | Potency [6]

CCCCC(CC)COC(=O)c1ccccc1O (configuration not stated)
inactive: outcome [1] | Potency [2] | Potency [3] | Potency [4] | Potency [5] | Potency [6]

C=CCOCC(CC)(CO)COCC=C
inactive: outcome [1] | Potency [2] | Potency [3] | Potency [4] | Potency [5] | Potency [6]

CCOC(=O)c1c(C)n(C)c2ccc(O)cc12
inactive: outcome [1] | Potency [4] | Potency [5] | Potency [7] | Potency [6] | Potency [8]

Cc1cccn2c(=O)c(-c3nnn[nH]3)cnc12
inactive: outcome [1] | Potency [2] | Potency [4] | Potency [5] | Potency [6]

CCCCCCCCCCCCCC=O
inactive: viability change, negative = cytotoxic [1] -0.799% [at 7.04 µM] | activity change, negative = cytotoxicity [4] -24.1% [at 8.55 µM] | activity change, negative = cytotoxicity [5] 5.83% [at 7.04 µM] | viability change, negative = cytotoxic [6] -4.68% [at 8.47 µM]

CC(=O)CC(C)(C)C1CCCCC1
inactive: outcome [1] | Potency [2] | Potency [4] | Potency [5] | Potency [6]

CC(C)NC(=O)NC(C)C
inactive: outcome [1] | Potency [4] | Potency [5] | outcome [9] | outcome [10] | Potency [7] | Potency [6] | Potency [8]

Nc1nc2c(ncn2COC(CO)CO)c(=O)[nH]1
inactive: outcome [1] | Potency [6]
active: Potency [2] 2.85 µM | Potency [4] 8.04 µM
